Compound activity from PubChem.
Sampled rows, rich in hits. Any-hit rate of the full collection: about 13%.
JMJD2E inh: qHTS Assay for Inhibitors of Human Jumonji Domain Containing 2E (JMJD2E). Lysine-specific demethylase 4E (Homo sapiens), B2RXH2. AID 2147, 2009. JMJD2E catalytic domain, FDH-coupled NADH fluorescence (FDH is formaldehyde dehydrogenase). actives 1.6% (n = 230,000). Potency, µM (titrated, usually from 57.1 µM), most hits filed as inhibitors; active = well fitted inhibition curve with a large enough effect, not every such curve was filed as active; inconclusive = small, poorly fitted or top-dose-only effect, or another doubt; inactive = no such curve, though single readings can be large or run the other way; note: nearly all actives have a fitted effect of over 50% in size
miR-21 reporter: qHTS Assay for Modulators of miRNAs and/orActivators of miR-21; HeLa miR-21 FLuc reporter, luciferase, 48 h; Potency, µM (highest dose often 38.3 µM), most hits filed as activators; 340,000 tested, under 10 active;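 note: miR-21 action dims this reporter so a rising signal means less miR-21 action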
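HeLa miR-21-FLuc reporter line, endogenous miR-21; 2000 cells/well in DMEM/10% FBS; compound titration up to ~40uM final, 48 h, 37 degree Celsius; luciferase detection reagent, 15 min lysis, CCD luminescence.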
G9a block: qHTS Assay for Inhibitors of Histone Lysine Methyltransferase G9a; Histone-lysine N-methyltransferase EHMT2 (Homo sapiens), Q96KQ7; G9a H3K9 monomethylation, AlphaScreen, 2 h; Potency, µM (series often up to 102 µM), most hits filed as inhibitors; actives 8.8% (n = 350,000); note: nearly all actives have a fitted effect of over 75% in size
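Signal arises when biotinylated H3K9 peptide, once monomethylated, bridges streptavidin donor and antibody-captured acceptor beads. Enzyme at 20 nM was preincubated 15 min with test compounds; peptide 500 nM and SAM 20 uM then reacted for 2 h.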
ALDH1A1 block: qHTS Assay for Inhibitors of Aldehyde Dehydrogenase 1 (ALDH1A1). Aldehyde dehydrogenase 1A1 (Homo sapiens), P00352. Purified ALDH1A1, NADH fluorescence, propionaldehyde substrate. Potency, µM (highest dose often 75.3 µM), actives largely listed as inhibitors. actives 7.3% (n = 220,000); active = well fitted inhibition curve with a large enough effect, not every such curve was filed as active; inconclusive = small, poorly fitted or top-dose-only effect, or another doubt; inactive = no such curve, though single readings can be large or run the other way
Target sequence (P00352 whole entry, looked up): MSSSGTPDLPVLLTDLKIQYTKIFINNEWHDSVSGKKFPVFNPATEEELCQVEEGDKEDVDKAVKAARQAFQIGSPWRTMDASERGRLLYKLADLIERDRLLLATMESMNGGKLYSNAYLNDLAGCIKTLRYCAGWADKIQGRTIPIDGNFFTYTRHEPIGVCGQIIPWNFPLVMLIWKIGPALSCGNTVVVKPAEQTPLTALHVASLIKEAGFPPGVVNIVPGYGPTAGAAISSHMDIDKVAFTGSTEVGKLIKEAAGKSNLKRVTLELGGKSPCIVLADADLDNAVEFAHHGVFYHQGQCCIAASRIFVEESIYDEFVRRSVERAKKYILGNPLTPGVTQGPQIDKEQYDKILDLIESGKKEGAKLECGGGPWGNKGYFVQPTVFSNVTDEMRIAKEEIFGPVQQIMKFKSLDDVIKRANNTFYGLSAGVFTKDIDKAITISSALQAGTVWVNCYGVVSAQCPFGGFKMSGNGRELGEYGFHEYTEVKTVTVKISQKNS
Sfp inh: qHTS Assay for Inhibitors of Bacillus subtilis Sfp phosphopantetheinyl transferase (PPTase); 4'-phosphopantetheinyl transferase ffp (Bacillus subtilis), Q9F4F7; Biochemical Sfp PPTase activity, qHTS; Potency, µM, hits mostly inhibitors; actives 3.5% (n = 310,000); AID 1490, 2009;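 note: the enzyme is Sfp with the accession as filed and its product quenches rhodamine fluorescence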
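Reaction rates are the 30-min fluorescence difference (ex 525, em 598 nm) in wells containing 15 nM Sfp, 5 uM rhodamine-CoA and 12.5 uM BHQ-2-YbbR at pH 7.6 with 10 mM MgCl2.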
LMNA splice mod: qHTS Assay for Modulators of Lamin A Splicing. HeLa LMNA splicing GFP/RFP minigene ratio, 48 h. Potency, µM (titrated, usually from 46.1 µM), hits mostly inhibitors. actives 0.01% (n = 200,000); active = well fitted inhibition curve with a large enough effect in the signal ratio, with a control signal flat, not every such curve was filed as active; inconclusive = small, poorly fitted or top-dose-only effect, or effect the other way, or a change in a side signal; the % refers to the signal ratio
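Read-out is the ratio of GFP to DsRed2 object intensity, acquired by 488 nm laser-scanning cytometry on HeLa lamin A-EGFP minigene reporter cells. Compound incubation 48 hrs at 37 °C in Opti-MEM with 2% FBS; DMSO 0.5% final.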
Numbers stand for hits; - = inactive; ? = inconclusive; . = no result given; [ ] = remark or other dose. Unless noted, calls come from the whole dose curve; as a rule, active = well fitted curve in the direction sought with a large enough effect; inconclusive = small, poorly fitted or top-dose-only effect, or another doubt; inactive = no such curve, though single readings can be large; an effect the other way counts as inactive or inconclusive.

SMILES | JMJD2E inh | miR-21 reporter | G9a block | ALDH1A1 block | Sfp inh | LMNA splice mod
CCn1c(C(=O)Nc2ccccc2C(=O)OC)cc2sc(Cl)cc21 | . | - | - | . | . | .
CCc1ccc(/C=C2\CN(CC)Cc3c2nc2ccccc2c3C(=O)O)cc1 | - | - | ? | ? | 2.5µM | -
CCCCNC(=O)c1ccc(NS(=O)(=O)c2ccc3[nH]c(=O)[nH]c3c2)cc1 | . | - | 71µM | . | - | .
COC(=O)/C=C1\C(=O)N(c2nc3ccccc3s2)C(=S)N1c1ccc(F)cc1 | - | - | 70.8µM | - | - | -
O=C(c1csnn1)N1CCC2(CCCN(c3ccncc3)C2)CC1 | . | . | -[12.7 µM] | - | - | .
Cc1cc2ccccc2n1CCNC(=O)c1cccc(Cl)c1 | . | - | - | . | . | .
CCOc1ccc(NC(=S)Nc2ccc(Br)cc2Cl)cc1 | - | - | - | ? | 39.8µM | .
COc1ccccc1NC(=O)C(C)Sc1nnc2ccc3ccccc3n12 (stereo not given) | . | - | ? | . | . | ?
COc1ccc(/C=C2/SC(=S)N(CC(=O)O)C2=O)cc1OCc1ccc(Cl)cc1 | . | - | . | . | - | .
CCN(CC)CCN(C(=O)c1ccc(S(=O)(=O)N2CCCCC2)cc1)c1nc2cc3c(cc2s1)OCO3 | - | - | 50µM | - | - | .
Cc1ccc(S(=O)(=O)N(CC(=O)N=Nc2c(O)[nH]c3ccccc23)c2ccc(C)c(C)c2)cc1 | - | - | - | ? | - | ?
Cn1cc(CN(CCCN2CCOCC2)C(=S)Nc2cccc(Cl)c2)c2ccccc21 | - | - | 79.4µM | - | - | ?
CC(C)Cn1c(-c2nn(C)cc2Cl)n[nH]c1=S | - | - | 10µM | - | - | ?
O=C(CSc1nc(O)cc(=O)n1-c1ccc(Cl)c(Cl)c1)Nc1ccc(Cl)cc1Cl | . | - | - | . | - | .
O=C(NNS(=O)(=O)c1ccccc1)c1ccc([N+](=O)[O-])cc1 | . | - | - | . | - | .
CC1(C)CC(=O)C2=C(C1)OC(N)=C([N+](=O)[O-])C2c1ccc(F)cc1 (stereo not given) | - | - | - | . | - | .
COCCn1c(=S)[nH]c2cc(C(=O)NCC3CCCO3)ccc2c1=O (stereo not given) | - | - | ? | 16µM | ? | -
CC(C)(C)NC[C@@H](O)COc1nsnc1N1CCOCC1 | - | . | -[2.33 µM] | - | - | .
CCn1c(-c2nn(C)cc2Cl)n[nH]c1=S | - | - | 10µM | - | ? | ?
COc1cccc(NC(=O)C2CCN(S(=O)(=O)c3cccc4nonc34)CC2)c1 | . | - | - | . | . | .
COc1ccc(C2=NN(C(=O)c3cccs3)C(O)(C(F)(F)F)C2)cc1 (stereo not given) | - | - | - | ? | 45µM | ?
COc1cc(NCCCCCCCN)c2ncccc2c1 | - | - | - | 3.5µM | ? | ?
COc1ccccc1C(=O)Nc1sc2c(c1C#N)CCC2 | . | - | . | . | - | .
Cc1ccc(N2CC(C)Cn3c2nc2c3c(=O)n(Cc3cccc(Cl)c3)c(=O)n2C)cc1 (stereo not given) | . | - | - | . | . | .
CCCCC(NC(=O)c1ccccc1)C(=O)OCC(=O)N1c2ccccc2Sc2ccccc21 (stereo not given) | - | - | - | 40µM | - | -
SMILES | JMJD2E inh | miR-21 reporter | G9a block | ALDH1A1 block | Sfp inh | LMNA splice mod
CCOC(=O)c1c(C)[nH]c(C(C)=O)c1C | - | - | - | 8.9µM | - | -
O=C(O)COc1ccccc1C(Nc1cccnc1)c1cc(Cl)c2cccnc2c1O (stereo not given) | - | - | 2.82µM | - | 22.4µM | .
CC(C)(C)n1nnnc1C(c1cccc(C#N)c1)N1CCCCCC1 (stereo not given) | - | - | 71µM | ? | - | -
COc1ccc(-c2cc(C(=O)Nc3ccn(Cc4ccc(C)cc4)n3)no2)cc1OC | . | - | - | . | . | .
COc1ccc(-c2nc3c(c(SCC(=O)N4CCCCC4)n2)Cc2cc(C)ccc2O3)cc1 | . | - | - | . | . | .
COc1ccc(OC)c(S(=O)(=O)N2CCCC(C(=O)N3CCCCCC3)C2)c1 (stereo not given) | . | - | - | . | - | .
COC(=O)N1CCC2(CC1)CN(c1ccc(-c3ccccc3)cc1)C2 | . | . | -[12.7 µM] | ? | - | .
O=C1c2ccccc2NC(c2ccc(-c3cccc([N+](=O)[O-])c3)o2)N1O (stereo not given) | ? | - | ? | 14µM | - | ?
CN(C)c1ccc(NC(=O)Cn2cc3c(n2)CCCC3)cc1 | - | - | 28µM | - | - | -
COc1cc(C(=O)Nc2nnc(C(C)(C)C)s2)c([N+](=O)[O-])cc1OC | - | - | 10µM | ? | - | -
COc1ccc(CN2CCN(Cc3ccco3)CC2)cc1OC | . | - | 8.91µM | . | ? | .
c1csc(Cn2nnnc2CN2CCN(c3nc4ccccc4s3)CC2)c1 | - | - | ? | 16µM | - | ?
O=C(O)CN1C(=O)/C(=C\c2cc(Br)ccc2OCc2ccc(Cl)cc2)SC1=S | . | - | 14µM | . | - | .
COCCn1c(C)cc(C2=NNC(=Nc3ccc(OC)cc3)SC2)c1C | ? | - | -[12.7 µM] | 10µM | 50µM | -
CCOC(=O)c1cc(-c2ccc(C)o2)nn1CCC#N | - | - | 13µM | ? | - | -
O=C(CSc1ccccc1C(=O)O)c1ccccc1 | . | - | - | . | - | .
COc1ccccc1N1CCN(c2nc(C)nc3c2oc2ccccc23)CC1 | ? | - | 40µM | ? | 25µM | ?
COc1ccc(OC)c(-n2c(-c3cc(-c4ccco4)[nH]n3)n[nH]c2=S)c1 | - | - | - | - | - | .
CCOc1ccc(OCCCC(=O)Nc2cc(Cl)ccc2-n2cncn2)cc1 | . | . | - | . | . | .
Cc1nc2cnc(N3CCOCC3)nc2n(C[C@H]2CCCO2)c1=O | . | . | -[0.501 µM] | ? | - | -
C=CCSSSCC=C | - | . | -[2.33 µM] | 13µM | 40µM | ?
O=C(O)c1cccc(N/N=C/c2ccc(F)c(F)c2)c1 | - | - | 7.9µM | ? | - | .
COc1ccc(-c2cccc(NS(=O)(=O)c3ccc(NC(C)=O)cc3)c2)nn1 | . | - | - | . | . | -
CC/C(=N/O)c1cnnc(SC)n1 | - | - | - | - | - | -
C[C@@H](C(=O)NCC1CC1)[C@H]1C[C@]1(C)[C@H](NC(=O)OCc1ccccc1)c1ccccc1 | - | - | - | 18µM | - | -
CCOc1ccc(NC(=O)c2ccc(N3CC4CC(C3)c3cccc(=O)n3C4)c(NC(=O)c3cccnc3)c2)cc1 (stereo not given) | . | - | - | . | - | .
